# Test results reported in PubChem BioAssay (Tox21).
# A number with no mark means an inactive call. Inconclusive results are not listed. Where a call stands in place of a potency, no number is given. Active and inactive are the calls of the source. Unless noted, the call rests on the fitted dose curve; in most records, active means well fitted curve in the direction sought with a large enough effect in the repeat runs; inconclusive means weak or mixed curves; inactive means no such curve, though single readings can be large; an effect the other way counts as inactive or inconclusive.
# Legend:
# [1] = qHTS assay for small molecule agonists of the p53 signaling pathway (AID 651631; calls by dose curve; further: nearly all actives have a fitted effect of over 15% in size; further: potency means the concentration at half of the fitted maximal effect)
# In short: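 HCT-116 cells carrying a beta-lactamase reporter under p53 response elements were dosed with compound for 16 h at 37 °C. LiveBLAzer B/G FRET substrate was then added for 2 h at room temperature, and fluorescence intensity was read to detect pathway agonism.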
# [2] = qHTS assay for small molecules that induce genotoxicity in human embryonic kidney cells expressing luciferase-tagged ATAD5 (AID 651632); further: nearly all actives have a fitted effect of over 15% in size; further: potency means the concentration at half of the fitted maximal effect
# In short: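 Test compounds were delivered by pin tool onto HEK293T reporter cells (2,000/well) expressing ATAD5 fused to luciferase. After 16 hr at 37C, 5% CO2, Amplite was added for 30 min at room temperature and luminescence was measured.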
# [3] = qHTS assay for small molecules that induce genotoxicity in human embryonic kidney cells expressing luciferase-tagged ATAD5 - cell viability (AID 651634; calls by dose curve; further: nearly all actives have a fitted effect of over 25% in size)
# In short: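 Quantitative high-throughput format. HEK293T cells expressing ATAD5 fused to luciferase were plated at 2,000 cells/well and treated 15.5 hr with compound versus DMSO. Viability was determined by fluorescent live-cell protease substrate, 30 min at 37C.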
# [4] = qHTS assay for small molecule disruptors of the mitochondrial membrane potential - cell viability (AID 720634; calls by dose curve; further: nearly all actives have a fitted effect of over 20% in size; further: potency means the concentration at half of the fitted maximal effect)
# In short: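 Same-well counter-screen: following the MMP dye addition, CellTiter-Glo was added to 1 hr compound-treated HepG2 cells and luminescence read after 30 min at room temperature.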
# [5] = qHTS assay for small molecule disruptors of the mitochondrial membrane potential (AID 720635); further: potency means the concentration at half of the fitted maximal effect
# In short: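 HepG2 cells (2,000/well) attached overnight at 37C, then took compound for 1 hr at 37C, 5% CO2. Mito-MPS dye was added for 30 min; fluorescence was read at 490/535 nm (monomers) and 540/590 nm (aggregates).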
# [6] = qHTS assay to test for compound auto fluorescence at 590 nm (red) in HepG2 cells (AID 720674)
# In short: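 Rose Bengal sodium served as the red fluorophore standard. HepG2 monolayers (overnight attachment, MEM with 10% FBS) were exposed to test compounds for 1 hr at 37 C and read at Ex 540/Em 590 nm.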
# [7] = qHTS assay to test for compound auto fluorescence at 535 nm (green) in HepG2 cells (AID 720675)
# [8] = qHTS assay to test for compound auto fluorescence at 460 nm (blue) in HEK293 cells (AID 720678)
# In short: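 Cells were seeded and left to adhere for 4-5 hr at 37C. Compounds were then pin-transferred. After an overnight incubation at 37C under 5% CO2, intrinsic fluorescence at 405/460 nm was measured and referenced to triamterene.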
# [9] = qHTS assay to test for compound auto fluorescence at 590 nm (red) in HEK293 cells (AID 720679)
# In short: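 Each well held 2,000 HEK293 cells in medium containing 10% dialyzed FBS. Following 4-5 hr attachment at 37C, 23 nL test compound or DMSO was added; plates sat overnight, and red fluorescence (540/590nm) was recorded.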
# [10] = qHTS assay to test for compound auto fluorescence at 535 nm (green) in HEK293 cells (AID 720680)
# [11] = qHTS assay to test for compound auto fluorescence at 460 nm (blue) in HEK293 cell free culture (AID 720681)
# In short: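 Test compounds were pinned into cell-free culture medium (DMEM with 10% FBS) and fluorescence was read directly at Ex/Em 405/460 nm. Signals were expressed as fluorescence equivalents of triamterene, with DMSO vehicle as control.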
# [12] = qHTS assay to test for compound auto fluorescence at 535 nm (green) in HEK293 cell free culture (AID 720682)
# In short: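 Green-label autofluorescence (485 nm excitation, 535 nm emission) measured on compound added to cell-free culture medium (DMEM, 10% FBS). Output is expressed relative to fluorescein.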
# [13] = qHTS assay to test for compound auto fluorescence at 590 nm (red) in HEK293 cell free culture (AID 720683)
# In short: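 Tox21 10K library compounds were pinned into cell-free DMEM with 10% FBS and fluorescence was read at excitation 540 nm. Activity is expressed as Rose Bengal sodium equivalency.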
# [14] = qHTS assay to test for compound auto fluorescence at 590 nm (red) in HepG2 cell free culture (AID 720684)
# In short: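 Readout: intrinsic compound fluorescence at 590 nm emission after 540 nm excitation, scaled to Rose Bengal sodium. Matrix was cell-free MEM with 10% FBS; DMSO vehicle wells served as control.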
# [15] = qHTS assay to test for compound auto fluorescence at 460 nm (blue) in HepG2 cell free culture (AID 720685)
# In short: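 Cell-free plates of MEM plus 10% FBS received 23 nL compound or DMSO vehicle; blue-channel (405/460 nm) intensity scored against triamterene as reference fluorophore.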
# [16] = qHTS assay to test for compound auto fluorescence at 535 nm (green) in HepG2 cell free culture (AID 720686)
# [17] = qHTS assay to test for compound auto fluorescence at 460 nm (blue) in HepG2 cells (AID 720687)
# In short: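 Cells (2,000/well in MEM with 10% FBS) attached overnight at 37 C, then were exposed to compound or DMSO for 1 hr at 37 C, 5% CO2. Fluorescence read at Ex/Em 405/460 nm, expressed as triamterene-equivalent signal.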
# [18] = target: Glucocorticoid receptor (Homo sapiens) (UniProt P04150); test: qHTS assay to identify small molecule agonists of the glucocorticoid receptor (GR) signaling pathway (AID 720691; active means well fitted activation curve with a large enough effect in the signal ratio in the repeat runs, not every such curve was filed as active; the % refers to the signal ratio)
# In short: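 A HeLa cervical cancer line expressing GR and a glucocorticoid response element-driven beta-lactamase gene is treated with compounds for 18 h; LiveBLAzer B/G FRET substrate is then applied and fluorescence read.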
# [19] = target: Glucocorticoid receptor (Homo sapiens) (UniProt P04150); test: qHTS assay to identify small molecule antagonists of the glucocorticoid receptor (GR) signaling pathway (AID 720692; active means well fitted inhibition curve with a large enough effect in the signal ratio in the repeat runs, not every such curve was filed as active; the % refers to the signal ratio; further: potency means the concentration at half of the fitted maximal effect)
# In short: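 GRE-bla HeLa line, dex-stimulated (5 nM final). Compound exposure 18 h, 37 C. Beta-lactamase FRET read after 2 h RT substrate.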
# [20] = qHTS assay for small molecule agonists of the p53 signaling pathway - cell viability (AID 651633; calls by dose curve;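 further: p53RE-bla HCT reporter cells with a stable beta-lactamase p53 reporter; series mostly up to about 83 µM; nearly all actives have a fitted effect of over 30% in size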)
# In short: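 p53RE-bla cells, seeded at 4,000 per well and rested 5 h at 37 C/5% CO2, received compounds in DMSO for 16 h at 37 C. CellTiter-Glo was then added, and luminescence was read after 30 min at room temperature to gauge cytotoxicity.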
# Sequence of Glucocorticoid receptor (Homo sapiens) (P04150 whole entry, looked up): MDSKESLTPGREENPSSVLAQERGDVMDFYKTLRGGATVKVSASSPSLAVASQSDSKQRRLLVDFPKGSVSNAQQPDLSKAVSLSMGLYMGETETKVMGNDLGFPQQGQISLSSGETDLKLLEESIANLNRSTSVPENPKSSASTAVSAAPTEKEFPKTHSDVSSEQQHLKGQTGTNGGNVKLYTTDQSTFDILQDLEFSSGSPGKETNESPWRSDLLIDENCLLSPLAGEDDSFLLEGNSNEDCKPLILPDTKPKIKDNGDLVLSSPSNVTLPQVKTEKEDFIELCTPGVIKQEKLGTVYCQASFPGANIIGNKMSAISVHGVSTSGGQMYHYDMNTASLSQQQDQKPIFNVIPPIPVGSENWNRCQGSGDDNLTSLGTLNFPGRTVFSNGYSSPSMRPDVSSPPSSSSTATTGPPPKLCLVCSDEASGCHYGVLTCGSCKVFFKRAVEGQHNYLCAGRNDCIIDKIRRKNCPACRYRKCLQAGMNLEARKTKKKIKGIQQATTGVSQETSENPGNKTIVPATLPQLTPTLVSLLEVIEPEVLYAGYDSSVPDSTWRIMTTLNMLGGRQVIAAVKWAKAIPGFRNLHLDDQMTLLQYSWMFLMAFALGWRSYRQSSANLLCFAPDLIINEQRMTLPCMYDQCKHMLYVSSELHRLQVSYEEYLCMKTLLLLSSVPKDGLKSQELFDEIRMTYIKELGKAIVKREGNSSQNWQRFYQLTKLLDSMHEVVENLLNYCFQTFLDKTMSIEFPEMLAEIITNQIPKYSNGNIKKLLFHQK
smiles,measurement,setting,value
CCCC(=O)C(=O)O,Potency,[1],inactive
same,Potency,[2],inactive
same,Potency,[3],inactive
same,Potency,[4],inactive
same,Potency,[5],inactive
same,outcome,[6],inactive
same,outcome,[7],inactive
same,Potency,[8],inactive
same,outcome,[9],inactive
same,outcome,[10],inactive
same,Potency,[11],inactive
same,outcome,[12],inactive
same,outcome,[13],inactive
same,outcome,[14],inactive
same,Potency,[15],inactive
same,outcome,[16],inactive
same,Potency,[17],inactive
same,Potency,[18],inactive
same,Potency,[19],inactive
c1cc(N(CC2CO2)CC2CO2)ccc1Cc1ccc(N(CC2CO2)CC2CO2)cc1 (stereo not given),Potency,[1],24.3 µM (active)
same,Potency,[2],15.4 µM (active)
same,Potency,[4],48.6 µM (active)
same,Potency,[5],27.3 µM (active)
same,outcome,[7],inactive
same,Potency,[8],inactive
same,outcome,[9],inactive
same,outcome,[10],inactive
same,Potency,[11],inactive
same,outcome,[12],inactive
same,outcome,[13],inactive
same,Potency,[15],inactive
same,outcome,[16],inactive
same,Potency,[17],inactive
CC(C)(C)C(=O)C(=O)O,Potency,[1],inactive
same,Potency,[2],inactive
same,Potency,[3],inactive
same,Potency,[4],inactive
same,outcome,[6],inactive
same,outcome,[7],inactive
same,Potency,[8],inactive
same,outcome,[9],inactive
same,outcome,[10],inactive
same,Potency,[11],inactive
same,outcome,[12],inactive
same,outcome,[13],inactive
same,outcome,[16],inactive
same,Potency,[17],inactive
COc1ccccc1N1CCN(CCCCNC(=O)c2ccc(-c3ccc(C(C)=O)cc3)cc2)CC1,Potency,[1],inactive
same,Potency,[2],inactive
same,Potency,[3],inactive
same,Potency,[4],inactive
same,Potency,[5],inactive
same,outcome,[6],inactive
same,outcome,[7],inactive
same,Potency,[8],inactive
same,outcome,[9],inactive
same,outcome,[10],inactive
same,Potency,[11],inactive
same,outcome,[12],inactive
same,outcome,[13],inactive
same,outcome,[16],inactive
same,Potency,[17],inactive
same,Potency,[18],inactive
same,Potency,[19],inactive
CC(=O)[C@H]1[C@H](C#N)C[C@H]2[C@@H]3CC=C4C[C@@H](O)CC[C@]4(C)[C@H]3CC[C@@]21C,Potency,[1],inactive
same,Potency,[2],inactive
same,Potency,[3],inactive
same,Potency,[4],inactive
same,Potency,[5],inactive
same,outcome,[7],inactive
same,Potency,[8],inactive
same,outcome,[9],inactive
same,outcome,[10],inactive
same,Potency,[11],inactive
same,outcome,[12],inactive
same,outcome,[13],inactive
same,outcome,[14],inactive
same,Potency,[15],inactive
same,outcome,[16],inactive
same,Potency,[17],inactive
same,Potency,[18],inactive
same,Potency,[19],10.6 µM (active)
CCCCCCCCCCC(=O)O,Potency,[1],inactive
same,Potency,[2],inactive
same,Potency,[20],inactive
same,Potency,[3],inactive
same,outcome,[7],inactive
same,Potency,[8],inactive
same,outcome,[9],inactive
same,outcome,[10],inactive
same,Potency,[11],inactive
same,outcome,[12],inactive
same,outcome,[13],inactive
same,outcome,[14],inactive
same,Potency,[15],inactive
same,outcome,[16],inactive
same,Potency,[17],inactive
same,Potency,[18],inactive
CCC1NC(=O)c2cc(S(N)(=O)=O)c(Cl)cc2N1 (stereo not given),Potency,[1],inactive
same,Potency,[20],inactive
same,Potency,[3],inactive
same,Potency,[4],inactive
same,"fluorescence, % of fluorescein control",[7],0.161% [at 18.6 µM]
same,"fluorescence, % of triamterene",[8],-0.286% [at 18.6 µM]
same,"fluorescence, % of fluorescent control",[9],-0.132% [at 18.6 µM]
same,"fluorescence, % of fluorescein",[10],-0.0959% [at 18.6 µM]
same,"fluorescence, % of fluorescent control",[11],-0.0955% [at 18.6 µM]
same,activity change,[12],-0.178% [at 18.6 µM]
same,"fluorescence, % of fluorescent control",[13],-0.121% [at 18.6 µM]
same,"fluorescence, % of fluorescent control",[15],-0.0342% [at 18.6 µM]
same,"fluorescence, % of fluorescein control",[16],0.0837% [at 18.6 µM]
same,Potency,[18],inactive
C=CC(=O)OCC1CC2CC1C1CCC(COC(=O)C=C)C21 (stereo not given),Potency,[1],54.5 µM (active)
same,Potency,[4],inactive
same,outcome,[6],inactive
same,outcome,[7],inactive
same,Potency,[8],inactive
same,outcome,[9],inactive
same,outcome,[10],inactive
same,Potency,[11],inactive
same,outcome,[12],inactive
same,outcome,[13],inactive
same,outcome,[14],inactive
same,Potency,[15],inactive
same,outcome,[16],inactive
same,Potency,[17],inactive
Cc1ccco1,Potency,[1],inactive
same,Potency,[2],inactive
same,Potency,[3],inactive
same,Potency,[4],inactive
same,Potency,[5],inactive
same,outcome,[6],inactive
same,outcome,[7],inactive
same,Potency,[8],inactive
same,outcome,[9],inactive
same,outcome,[10],inactive
same,Potency,[11],inactive
same,outcome,[12],inactive
same,outcome,[13],inactive
same,outcome,[14],inactive
same,Potency,[15],inactive
same,outcome,[16],inactive
same,Potency,[17],inactive
same,Potency,[18],inactive
same,Potency,[19],inactive
